Screen size: about 4,900 compounds; about 2,000 (41%) were called active.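 Rule for the calls: active = thallium signal drop beyond 5 SD of the untreated control mean, on both duplicate plates; inactive = the rest.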 The set was probably picked from earlier hits. Only a sample is shown.

Broadly, the inhibition is the change of the read-out against control, counted positive when it falls.

A short description of the experiment: thallium flux in non-induced HEK293 cells, confirmation, counter-screen for KCNK9 inhibitor project, cell-based, second counter screen, non-induced KCNK9-HEK293 (AID 492997).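 For inhibition: plate controls were buffer only IC0 wells for no effect and SID17386958 at its maximal inhibitory level for full effect.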 The settings on record: non-induced KCNK9-HEK293, FluxOR thallium flux, at 10 µM; active compounds read high. (The purpose of a counterscreen is to sort out artefacts and off-target activity.)
Take `CCOC(=O)Cc1cc(=O)[nH]c(=O)[nH]1`: the inhibition result was “inactive”. Then `CCOC(=O)N1CCN(C(=O)COc2ccc3oc4c(c3c2)CCCC4)CC1`, with “inactive”; and `COc1cccc(-c2cnc(OC(C)(C)C)nc2OC(C)(C)C)c1`, with “inactive”; and `COC(=O)C1=C(Nc2ccc(C)cc2)C=C(C)C(C(=O)OC)C1c1ccc(F)cc1` (centres undefined), with 37.5% (active). In the case of `Cc1cccc(NC(=O)CN2CCCN(S(=O)(=O)c3ccc(Br)s3)CC2)c1`, the inhibition was 39.5% (active).

Take `Cc1ccccc1CSc1nnc(CCCCCNC(=O)OC(C)(C)C)o1`: the inhibition was 22% (active).

For the compound `Cc1ccccc1N1CCN(Cc2nc(Cc3ccccc3F)no2)CC1`, the inhibition result is “inactive”. The value for `COc1ccc([N+](=O)[O-])cc1-c1nc2ccccc2nc1-c1ccccc1` was 37% (active); that for `CCC(C)(C)n1nnnc1C(c1cccs1)N1CCN(c2nc3ccccc3s2)CC1` (centres undefined) was 34.5% (active); that for `CCn1cnc2scc(-c3ccc(C)c(C)c3)c2c1=O` was “inactive”.

Turning to `COc1ccc(-c2nc(CCNC(=O)c3ccc(Br)o3)cs2)cc1`, the inhibition entry was “inactive”. Then `CCC1=NN(C(=O)Cc2ccc([N+](=O)[O-])cc2)C(O)(c2ccc(Br)cc2)C1` (centres undefined), with 28.5% (active); and `COc1ccc(C(=O)C2CCCN(Cc3ccc4nonc4c3)C2)c(C)c1` (centres undefined), with “inactive”; and `CC(C)CC(COCc1ccc(Cl)cc1)N1CCN(C(=O)c2ccc(C(F)(F)F)cc2)CCC1=O` (centres undefined), with 29.5% (active).

As to `C=CCc1cc(S(=O)(=O)c2ccc(O)c(CC=C)c2)ccc1O`, the inhibition was 26% (active).

`COC(C(=O)Nc1ccc(S(=O)(=O)Nc2ccc(C)c(C)c2)cc1)c1ccccc1` (centres undefined): the inhibition result was “inactive”. With `Cc1cccc2cc(CN(Cc3nnnn3Cc3ccccc3)C3CCCC3)c(=O)[nH]c12`, the inhibition entry was “inactive”.

`O=C(Nc1ccc(Cl)c(Cl)c1)N1CC=C(c2ccccc2)CC1`: the inhibition result was “inactive”. The value for `Cc1ccc(NC(=O)c2cc([N+](=O)[O-])ccc2Cl)c(O)c1` was 32% (active). The value for `C[C@@]12C(=O)N(c3cccc(Br)c3)C(=O)N1[C@H](c1ccc(Cl)cc1)[C@@H]1C(=O)N(C3CCCCC3)C(=O)[C@@H]12` was “inactive”. As for `CCCCCn1c(=O)c(C(=O)OCC)c(Cl)c2ccccc21`, the inhibition was 40.5% (active). Then `CCCCOC(=O)CCCc1ccc([N+](=O)[O-])cc1[N+](=O)[O-]`, with “inactive”; and `COc1ccc(C2CC(c3cccs3)=Nc3ccccc3S2)cc1OC` (centres undefined), with 33% (active); and `COc1cc(C2CC(=O)N3CN(Cc4ccccc4)CSC3=C2C#N)ccc1OCc1ccccc1` (centres undefined), with “inactive”. On to `Cc1ccc(S(=O)(=O)N2CCN(C(=O)COC(=O)c3c(C)cc(C)cc3C)CC2)c(C)c1`, for which the inhibition entry is “inactive”. Then `O=C(Nc1ccccc1[N+](=O)[O-])C1C(c2ccccc2)=C1c1ccccc1`, with 26% (active).

Take `CC1=CC(C)(C)N(C(=O)CSc2nnc(-c3ccccc3)o2)c2ccc(C)cc21`: the inhibition entry is “inactive”. The value for `COc1cccc(OC)c1C(=O)Nc1sc2c(c1C(N)=O)CCCC2` was “inactive”; that for `Clc1cccc(-c2nc3nc4ccccc4nc3n2Cc2ccco2)c1` was “inactive”. Turning to `Cc1ccc(C)c(NC(=S)NNC(=S)Nc2ccc(C(C)C)cc2)c1`, the inhibition entry was “inactive”. Then `CCCCn1ccnc1C(=O)c1cccc(S(=O)(=O)N2c3ccccc3CC2C)c1` (centres undefined), with 46.5% (active); and `O=S(=O)(Nc1cccc(Oc2ccc(Cl)cc2)n1)c1ccc(F)cc1`, with “inactive”; and `COc1ccc(Nc2ncnc3sc(-c4ccccc4)cc23)c(OC)c1`, with “inactive”. Then `CCOc1ccc(C(C)C)cc1S(=O)(=O)n1nc(C)cc1C`, with 39.5% (active); and `CCc1ccccc1NC(=O)/C(=C/c1ccccc1)c1ccccc1`, with 51.5% (active). Turning to `Cc1ccnc(N2CCN(C(=O)CSc3nc4ccccc4nc3N3CCCCC3)CC2)c1`, the inhibition entry is “inactive”. The value for `COc1ccc(C(=O)Nc2ccccc2C(=O)N/N=C/c2ccccc2OC)cc1` was 31% (active); that for `CCOC(=O)c1cc2sccc2n1Cc1ccc(C#N)cc1` was 53% (active); that for `Cc1cc(Cl)ccc1C(=O)C1CCCN(C(=O)CCN2CCCO2)C1` (centres undefined) was “inactive”. In the case of `Cc1[nH]c2ccccc2c1CCN(Cc1cccs1)C(=S)NC(C)(C)C`, the inhibition result is “inactive”. The value for `O=C(Cn1cc(C(=O)c2cccs2)c2ccccc21)NCc1cccs1` was 29.5% (active). Regarding `Cc1cc2ccccn2c1C(=O)c1cccc(F)c1`, the inhibition entry was “inactive”. `COc1ccc(CCNc2ncnc3c2nnn3Cc2ccccc2)cc1`: the inhibition result is “inactive”. Then `Cc1ccc(NC2CCCN(C(=O)CCC3(C)CC3)C2)cc1C` (centres undefined), with “inactive”; and `O=C(Cc1ccccc1)n1nc(-c2ccccc2)nc1NCc1ccco1`, with 33% (active); and `CCOc1cccc(OCCCOc2cccc3cccnc23)c1`, with “inactive”. Turning to `O=C(CSCc1ccc(Br)cc1)Nc1ccc(S(=O)(=O)N2CCCCCC2)cc1`, the inhibition result was “inactive”. Turning to `COc1ccc(C(=O)NN2C(=O)C3C(c4ccccc4)C=CC(c4ccccc4)C3C2=O)cc1` (centres undefined), the inhibition entry was “inactive”. Then `COc1ccc2c(c1)C(c1cccs1)=NNC(c1cccnc1)=N2`, with 24.5% (active); and `CCC/C=C(\CCC)C(NC(=O)Cc1ccccc1)c1ccc(C(=O)OC)cc1` (centres undefined), with 53% (active); and `CCCC1=Nc2cc(C(=O)NCc3ccco3)ccc2Sc2ccccc21`, with 39.5% (active). As for `O=C(NCCc1ccccc1)c1ccc2c(c1)N(Cc1ccccc1)CCS2`, the inhibition was 29% (active). Then `COc1cccc2cc(C(C)N(CCCN3CCOCC3)C(=O)Nc3ccc(Cl)cc3)oc12` (centres undefined), with 28.5% (active). The value for `CCOC(=O)[C@@H]1[C@H]2COc3ccc(Br)cc3[C@H]2N2C(=O)N(c3ccc(Cl)cc3)C(=O)[C@@]12C` was 36% (active); that for `CCOC(=O)C(C)n1cnc2scc(-c3ccc(C)c(C)c3)c2c1=O` (centres undefined) was “inactive”.

Consider `O=C(COC(=O)c1c2c(nc3ccccc13)CCCC2)c1ccc(Br)s1`, for which the inhibition was 22.5% (active). Consider `CCCCCC(O)c1cccc(OCc2ccc3ccccc3n2)c1` (centres undefined), for which the inhibition is 38.5% (active). Regarding `COc1ccc(C2Nc3ccccc3C(=O)N2Cc2ccccc2)cc1Cn1nnc2ccccc21` (centres undefined), the inhibition was 39% (active). Then `Cc1[nH][nH]c(=O)c1C(c1ccc(-c2ccc(Cl)cc2)o1)c1c(C)[nH][nH]c1=O`, with “inactive”. Consider `COc1ccc(-c2n[nH]c3c2CN(C(=O)c2ccc(F)cc2)CC3)cc1`, for which the inhibition entry was “inactive”. Consider `COc1cc(Cl)c(S(=O)(=O)N2CCN(Cc3ccc4c(c3)OCO4)CC2)cc1Cl`, for which the inhibition entry was “inactive”. As for `CCC(c1nnnn1Cc1ccco1)N(CCc1ccccc1)Cc1cc2cccc(C)c2[nH]c1=O` (centres undefined), the inhibition was 33.5% (active). As for `CCN(CC)C(=O)CC1(c2ccccc2OC)CCOC(C(C)C)C1` (centres undefined), the inhibition is 38% (active).

`COc1cc(C(CCN2CCN(c3ccccc3)CC2)c2c(OC)cc(OC)c3ccc(=O)oc23)cc(OC)c1OC` (centres undefined): the inhibition entry is “inactive”.

Source of the values: PubChem BioAssay AID492997 (Johns Hopkins Ion Channel Center, 2010).
